D3 antag = qHTS of D3 Dopamine Receptor Antagonist: qHTS. D(3) dopamine receptor (Homo sapiens), P35462. D3R cells, DiscoveRx beta-arrestin luminescence, antagonist mode; active compounds read low. max response, negative = inhibition, %. 360,000 tested, 2.5% active. AID 652054, 2013; in the data active means max response below about -50%; inconclusive means no clear call, values can overlap the other calls; further: on the % scale 0 is the no-effect control and ±100 the full control effect
Target sequence (P35462 whole entry, looked up): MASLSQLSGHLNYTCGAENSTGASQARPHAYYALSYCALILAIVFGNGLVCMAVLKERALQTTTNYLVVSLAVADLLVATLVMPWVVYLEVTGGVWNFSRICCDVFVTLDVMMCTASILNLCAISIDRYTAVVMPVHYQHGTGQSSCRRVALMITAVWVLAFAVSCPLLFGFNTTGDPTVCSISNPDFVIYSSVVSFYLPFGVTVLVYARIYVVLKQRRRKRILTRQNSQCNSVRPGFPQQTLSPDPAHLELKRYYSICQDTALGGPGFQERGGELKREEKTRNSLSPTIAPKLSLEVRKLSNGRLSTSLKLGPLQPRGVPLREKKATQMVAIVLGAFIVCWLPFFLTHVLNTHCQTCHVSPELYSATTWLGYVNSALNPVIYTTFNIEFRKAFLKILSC
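Cells plated overnight at 1500 cells/well, then exposed to library compounds with dopamine controls for 90 minutes at 37 degrees C. DiscoveRx reagent added for 30–60 minutes at room temperature; luminescence read, quantitative HTS format.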
KB-3-1 cytotox = qHTS assay for MDR1-selective chemotherapeutics: Primary screen using the parental adenocarcinoma cell KB-3-1; KB-3-1 viability, CellTiter-Glo ATP luminescence, 72 h; Potency, µM (highest dose often 46.1 µM), most hits filed as cytotoxic; 400,000 tested, 1.4% active; AID 1347075, 2019; further: potency means the concentration at half of the fitted maximal effect; on the % scale 0 is the no-effect control and ±100 the full control effect; nearly all actives have a fitted effect of over 60% in size
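KB-3-1 parental drug-naive adenocarcinoma cells in DMEM/10% FBS, incubated 72 h at 37 C with pin-transferred compounds across a concentration series. Viability by CellTiter-Glo luminescence; concentration-response curves fitted after normalization.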
D3 ag = qHTS of D3 Dopamine Receptor Agonist: qHTS; D3R DiscoveRx beta-arrestin cells, luminescence, 90 min; max activation, %; 410,000 tested, 0.58% active; AID 652048, 2013; in the data active means max activation above about 30%; further: 0% is about no effect
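Agonist-mode cell screen: cells plated at 1500/well and incubated overnight at 37 °C, then exposed to library compounds for 90 min at 37 °C. Detection reagent was added for 30–60 min at room temperature, and luminescence was read.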
SW480 rerep = A quantitative high throughput screen for small molecules that induce DNA re-replication in SW480 colon adenocarcinoma cells. SW480 DNA re-replication, Hoechst DNA content imaging, 48 h. Potency, µM (titrated, usually from 46.1 µM), without a hit: top-dose re-replication activation, actives largely listed as activators. 340,000 tested, 1.8% active; further: potency means the concentration at half of the fitted maximal effect; % of control where 0% means no effect; nearly all actives have a fitted effect of over 55% in size
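Per well, 250 cells were exposed to pinned compound for 48 hr. Nuclear DNA was visualised with Hoechst (40 min, 37 C) and total object intensity recorded by fluorescence scanning.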
KB-V1 MDR tox = qHTS assay for MDR1-selective chemotherapeutics: Primary screen using the drug-selected MDR subline cells KB-V1. KB-V1 MDR cells viability, CellTiter-Glo, 72 h. Potency, µM (titrated, usually from 46.1 µM), usual class: cytotoxic. 400,000 tested, 3.4% active. AID 1347076, 2019; further: potency means the concentration at half of the fitted maximal effect; on the % scale 0 is the no-effect control and ±100 the full control effect; nearly all actives have a fitted effect of over 60% in size
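Following 72 h at 37 degrees C with compound, KB-V1 cell viability was read by CellTiter-Glo luminescence, medium being phenol-red-free DMEM plus 10% FBS; concentration-response parameters came from normalized, curve-fitted qHTS data.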
MCF10A rerep = A quantitative high throughput screen for small molecules that induce DNA re-replication in MCF 10a normal breast cells. Potency, µM (titrated, usually from 46.1 µM), for inactives: at the highest dose activity, positive = re-replication, hits mostly activators. MCF 10A DNA re-replication, Hoechst nuclear intensity, 48 h. 350,000 tested, 2.9% active. AID 624296, 2012; further: potency means the concentration at half of the fitted maximal effect; % of control where 0% means no effect; nearly all actives have a fitted effect of over 50% in size
Numbers without * were called inactive; i = inactive; ? = inconclusive; / = no result shown; ! = not active in a repeat; [ ] = another dose, or the depositor's remark. Sampled rows, rich in hits. Any-hit rate of the full collection: about 8.9%. Unless noted, the call rests on the fitted dose curve; in most records, active means well fitted curve in the direction sought with a large enough effect; inconclusive means small, poorly fitted or top-dose-only effect, or another doubt; inactive means no such curve, though single readings can be large; an effect the other way counts as inactive or inconclusive.

SMILES | D3 antag | KB-3-1 cytotox | D3 ag | SW480 rerep | KB-V1 MDR tox | MCF10A rerep
CCN(C(=O)c1sc2nc3n(c(=O)c2c1C)CCCC3)c1ccccc1F | / | i | -13.4 | / | i | /
Cc1ccc(OCC(=O)NNC(=O)C2CCC2)cc1C | -11.0 | i | 4.2 | -2.2% | i | 3.26µM*
Cc1cccc(Cn2c(CN3CCC(C(=O)NCCc4ccccc4)CC3)cc3ccccc32)c1 | / | ? | -16.7 | / | ? | /
COc1ccccc1CCNC(=O)C(C)Sc1nc(-c2ccccc2)cc(C(F)(F)F)n1 (centres undefined) | / | i | -20.2 | / | i | /
Cc1ccc2c(n1)Oc1ccc(C(C)C(=O)OCC(=O)N(C)C)cc1C2 (centres undefined) | / | / | 6.5 | / | / | /
COc1cc(NC(=O)CCN2CCN(C/C=C/c3ccccc3)CC2)cc(OC)c1 | -58.6* | i | 2.6 | 12.2% | i | 14.2%
COc1ccc(N2CCN(Cc3nc(N)nc(Nc4ccc(C)c(Cl)c4)n3)CC2)cc1 | 25.9 | i | 17.1 | ? | 5.17µM* | ?
CCOc1ccc(OCC)c(NC(=O)CCc2nc3cccnc3n2Cc2cccs2)c1 | / | i | -9.2 | / | i | /
CC1(C)Cc2c(C#N)c(NCCc3ccccc3)nc(-c3ccco3)c2CO1 | 0.0 | ? | -9.2 | 6.51µM* | ? | 14.6µM*
CCCC(NCC(O)COc1ccc(-c2ccccc2)cc1)c1ccccc1 (centres undefined) | 1.2 | ? | 3.9 | 5.17µM* | ? | 4.11µM*
O=C(Nc1cccc(Cl)c1)Nc1cccc(Cl)c1 | 20.1 | i | -3.5 | 2.2% | ? | ?
Cc1ccc(C)c(N2CCN(C(=O)c3ccc4[nH]c(C)c(C)c4c3)CC2)c1 | / | ? | 4.0 | / | ? | /
O=C(CN1CCC(n2nnc3cc(F)ccc32)CC1)NCc1ccco1 | ? | i | -4.6 | 0.7% | i | 2.8%
CC1CCc2nc(/C(C#N)=C/c3ccncc3)sc2C1 (centres undefined) | 9.0 | i | 10.9 | 7.31µM* | ? | ?
CCN(CCCNC(=O)C1CCN(S(=O)(=O)CC)CC1)c1ccccc1 | -12.3 | i | 1.7 | 10.0% | i | 2.91µM*
Brc1ccccc1OCCN1CCOCC1 | ? | i | 2.4 | 0.2% | i | 2.2%
COc1ccc(NC(=O)c2cc(-c3ccc(C)c(C)c3O)n[nH]2)cc1Cl | -25.9 | i | 8.9 | ? | i | 18.4µM*
O=C(NCCN1CCN(c2ccccc2F)CC1)C1CCCN(S(=O)(=O)c2cnc[nH]2)C1 (centres undefined) | -55.9* | i | 26.6 | ? | i | ?
O=c1c2ccccc2ncn1CCCSc1ccccc1 | -53.5* | i | 0.1 | 15.4% | i | ?
CCn1c(=O)c2c(O)cc(=O)oc2c2ccccc21 | 9.7 | i | -10.8 | 10.3% | ? | -3.5%
COc1ccc(NC(=O)c2cc3c(=O)n(Cc4cccnc4)ccc3nc2C)cc1Cl | / | i | -18.0 | / | i | /
OC[C@@H]1CN(CCN2CCOCC2)C[C@H](n2cnc3c(NC4CC4)ncnc32)O1 | 0.0 | i | -7.1 | / | i | /
CN(C)CCNC(=O)c1cc2c(s1)-c1ccc(Cl)cc1SC2 | ? | ? | 1.1 | ? | i | 20.6µM*
COc1ccc(NC(=O)NC2COc3ccccc3C2)cc1Cl (centres undefined) | / | i | 3.3 | / | ? | /
COc1cc(CNC2CCCCCCC2)cc(Br)c1OCC#N | -18.5 | i | -6.9 | ? | 23.1µM* | ?
SMILES | D3 antag | KB-3-1 cytotox | D3 ag | SW480 rerep | KB-V1 MDR tox | MCF10A rerep
COc1cccc(/C=N/Nc2nc(Nc3ccccc3)nc(-n3nc(C)cc3C)n2)c1O | -140.6* | 5.17µM* | -45.5 | 5.8µM* | ? | 14.6µM*
Fc1ccc(-n2nnnc2-c2cnc(-c3cccs3)nc2C(F)(F)F)cc1 | 0.0 | ? | 44.5* | ? | 23.1µM* | 14.6µM*
CCCCCCSc1cc(-c2nc3ccc(Cl)cn3c2NCCCC)ccc1OC | 50.5 | i | 26.1 | -17.4%[9.22 µM] | ? | 1.9%
COC(=O)c1ccccc1NC(=O)CSc1nnnn1-c1ccc(C)cc1C | 0.0 | i | 4.0 | ? | i | 12.6µM*
CC(=O)N1CCCc2cc(S(=O)(=O)N3CCC(C)CC3)ccc21 | 3.2 | i | 5.0 | -109.0% | 20.6µM* | -1.5%
COc1ccc2nc(SC(C(=O)c3ccccc3)c3ccccc3)nc(C)c2c1 (centres undefined) | -19.6 | i | -8.1 | 4.0% | i | 14.8%
COc1ccc(-c2nn(Cc3ccccc3)cc2C(=O)N2CCN(c3ccccn3)CC2)cc1OC | 0.8 | i | 2.9 | -4.0% | i | 1.8%
Cc1nc2cc(-c3ccccc3)sc2c(=O)n1N | 1.5 | 3.66µM* | 2.3 | -11.6% | i | 0.3%
Cc1ccc(C)c(N2CCN(C(=O)c3ccc4nsnc4c3)CC2)c1 | 5.6 | 11.6µM* | 4.0 | 20.6µM* | 8.2µM* | ?
CCCNC(=S)Nc1ccc(Oc2ccccc2)cc1 | -17.6 | ? | 9.0 | ? | 18.4µM* | 21.8%
Clc1ccccc1CNc1nc2ccccc2c2nc(-c3cccnc3)nn12 | / | i | -8.9 | / | i | /
Cc1cccc(N2CCN(C(=S)Nc3ccc4nc5n(c(=O)c4c3)CCCCC5)CC2)c1C | -22.4 | ? | -9.4 | ? | ? | 23.1µM*
c1ccc2c(c1)c1cccc3ccc4cccc2c4c31 | 26.3 | i | 3.5 | -0.9% | i | 112.4%
Cc1cc(C)c2c(/C=C/c3ccc(N(C)C)cc3)ccnc2c1 | / | i | / | / | ? | /
COc1ccccc1NC(=O)CSc1nnc(-c2ccoc2C)o1 | 20.2 | 11.6µM* | -4.9 | -13.5% | ? | -5.6%
Cc1ccc(-n2c(C)cc(C(=O)COC(=O)c3ccc[nH]c3=O)c2C)cc1 | 7.7 | i | -3.4 | -59.2% | 18.4µM* | -1.9%
COC(=O)c1ccccc1-c1ccc(C(c2c(C)[nH][nH]c2=O)c2c(C)[nH][nH]c2=O)o1 | -23.6 | ? | 2.7 | 25.5% | ? | 14.1µM*
CCCCN(CCCC)S(=O)(=O)c1ccc(NS(=O)(=O)c2ccc(NC(C)=O)cc2)cc1 | -4.9 | i | 1.0 | 2.1% | i | 14.6µM*

Screens (PubChem)
